Reference: PubChem BioAssay (NCATS)
Records with an inconclusive call do not appear. Active and inactive are the calls of the source. The call rests on the fitted dose curve; tested in HEK293 reporter line.

Assay: qHTS for Inhibitors of the Functional Ribonucleoprotein Complex (vRNP) of Lassa (LASV) Arenavirus: LASV Primary Screen - GLuc reporter signal (AID 1347082); further: nearly all actives have a fitted effect of over 60% in size
Settings: LASV minigenome vRNP, Gaussia luciferase reporter; series mostly up to 57.5 µM; activity change, negative = inhibition: at the top concentration
On the % scale 0 is the no-effect control and ±100 the full control effect.

SMILES | activity change, negative = inhibition
CCCN(CCC)C1Cc2cc(OC)c(OC)cc2C1 | 6.63% (inactive)
CCOC(=O)c1ncn2c1[C@@H]1CCCN1C(=O)c1cc(OC)ccc1-2 | -0.9% (inactive)
CCCN(CCC)CCc1ccc(O)c(O)c1 | 5.68% (inactive)
CC(N)c1cccc(Cl)c1Cl (stereo not given) | 2.51% (inactive)
N[C@@]1(C(=O)O)CC[C@@H](C(=O)O)C1 | 5.27% (inactive)
CC12NC(Cc3ccccc31)c1ccccc12 (stereo not given) | 13.1% (inactive)
c1ccc2c(N3CCNCC3)cccc2c1 | 0.299% (inactive)
C[N+]1(C)CCOC(O)(c2ccc(-c3ccc(C4(O)C[N+](C)(C)CCO4)cc3)cc2)C1 (stereo not given) | -0.142% (inactive)
N=C(N)c1ccc(CS(=O)(=O)F)cc1 | 2.35% (inactive)
CC(N)Cc1c[nH]c2ccc(OCc3cccs3)cc12 (stereo not given) | 0.525% (inactive)
O=C1CC[C@@]2(O)C3Cc4ccc(O)c5c4C2(CCN3CC2CC2)[C@H]1O5 (stereo not given in full) | 10.5% (inactive)
CCN1C[C@@]2(COC)C3[C@@H](OC)C4[C@@H]1C3([C@@H]1C[C@]3(O)[C@H](OC(=O)c5ccccc5)[C@@H]1[C@]4(OC(C)=O)[C@@H](O)[C@@H]3OC)[C@H](OC)C[C@H]2O | -4.6% (inactive)
CCNC(=O)[C@H]1O[C@@H](n2cnc3c(N)ncnc32)[C@H](O)[C@@H]1O | 38.5% (inactive)
CO[C@H]1CC=C2CCN3CCC4=C(CC(=O)OC4)[C@]23C1 | -4.09% (inactive)

Assay: qHTS for Inhibitors of the Functional Ribonucleoprotein Complex (vRNP) of Lassa (LASV) Arenavirus: Viability assay - alamar blue signal for LASV Primary Screen (AID 1347083); further: nearly all actives have a fitted effect of over 80% in size; further: potency means the concentration at half of the fitted maximal effect
Settings: cell viability, alamar blue fluorescence (LASV minigenome counter-screen); series mostly up to 57.5 µM; activity change, negative = reduced viability: at the top concentration

SMILES | activity change, negative = reduced viability | Potency
C#CCN[C@H](C)Cc1ccccc1 | 8.84% (inactive) | 
NCC(O)c1cc(O)c(O)cc1F (stereo not given) | 0.0476% (inactive) | 
NCCc1c[nH]c2ccc(C(N)=O)cc12 | 0.578% (inactive) | 
C[C@@H]1O[C@@H](O[C@H]2C[C@@H](O)[C@]3(CO)[C@@H]4C(CC[C@]3(O)C2)[C@@]2(O)CC[C@H]([C@@H]3COC(=O)C3)[C@@]2(C)C[C@H]4O)[C@H](O)[C@H](O)[C@H]1O (stereo not given in full) |  | 3.98 µM (active)
CC(N)Cc1c[nH]c2ccc(O)cc12 (stereo not given) | 5.91% (inactive) | 
NNC(=O)c1ccc(O)cc1 | 17.5% (inactive) | 
C=CCN1CCC23c4c5ccc(O)c4O[C@H]2C(=O)CC[C@@]3(O)C1C5 (stereo not given in full) | -0.437% (inactive) | 
NC(=O)COc1c(F)cc(SCCNS(=O)(=O)c2ccccc2)cc1F | 0.576% (inactive) | 
CNc1ccc2oc(C[C@H]3O[C@@]4(CC[C@H]3C)O[C@H]([C@H](C)C(=O)c3ccc[nH]3)[C@H](C)C[C@H]4C)nc2c1C(=O)O |  | 11.2 µM (active)
NNC(N)=O | 12.9% (inactive) | 
c1ccc2c(c1)[I+]c1ccccc1-2 |  | 1.58 µM (active)
Oc1ccc2c3c1O[C@H]1c4[nH]c5ccccc5c4C[C@@]4(O)C(C2)N(CC2CC2)CCC314 (stereo not given in full) | -33.6% (inactive) | 
NC(CCCCCP(=O)(O)O)C(=O)O (stereo not given) | -5.52% (inactive) | 
O=C1C=CC(=O)C=C1 |  | inactive
CCCN1CC[C@@H]2c3cc(O)ccc3CC[C@@H]21 | -3.73% (inactive) | 
OC1CCCCC1N1CCC(c2ccccc2)CC1 (stereo not given) | -3.75% (inactive) | 

SMILES | activity change, negative = reduced viability | Potency
COC(=O)N1CCN(C(=O)Cc2ccc(Cl)c(Cl)c2)C(CN2CCCC2)C1 (stereo not given) | 4.81% (inactive) | 
Cc1[nH]c2ccc(O)cc2c1CCN | 0.0713% (inactive) | 
NC(=O)c1ccc(OCC(O)CN2CC=C(c3ccc(F)cc3)CC2)cc1 (stereo not given) | 7.41% (inactive) | 
CCCN(CCC)[C@H]1CCc2c(F)ccc(O)c2C1 | -1.94% (inactive) | 
Cc1o[nH]c(=O)c1CC(N)C(=O)O (stereo not given) | 0.405% (inactive) | 
CN(C(=O)Cc1ccc(Cl)c(Cl)c1)C(CN1CCCC1)c1cccc(OCC(=O)O)c1 (stereo not given) | -1.01% (inactive) | 
Cc1cc([C@@H]2CCCN2C)on1 | 3.31% (inactive) | 
C[N+]1(C)CCc2cc3c(cc2[C@H]1[C@@H]1OC(=O)c2c1ccc1c2OCO1)OCO3 | 11.5% (inactive) | 
CCCN(CCC)C1Cc2cc(OC)c(OC)cc2C1 | 0.447% (inactive) | 
CCOC(=O)c1ncn2c1[C@@H]1CCCN1C(=O)c1cc(OC)ccc1-2 | -8.13% (inactive) | 
CCCN(CCC)CCc1ccc(O)c(O)c1 | 3.21% (inactive) | 
CC(N)c1cccc(Cl)c1Cl (stereo not given) | 0.0892% (inactive) | 
N[C@@]1(C(=O)O)CC[C@@H](C(=O)O)C1 | 26.6% (inactive) | 
CC12NC(Cc3ccccc31)c1ccccc12 (stereo not given) | 19.3% (inactive) | 
c1ccc2c(N3CCNCC3)cccc2c1 | -3.41% (inactive) | 
